# Rab9 prom act: activators of Rab9 promoter | Huh7 Rab9 promoter-luciferase reporter, luminescence, 24 h | Potency, µM (top dose mostly 9.22 µM), for the others: at the highest dose activation, negative = inhibition, actives largely listed as activators | hit rate 2.8% among 320,000; also: % of control where 0% means no effect; nearly all actives have a fitted effect of over 60% in size
#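 Steps: seed 1500 Huh7 Rab9-luc cells per well, rest 2 h at 37 °C; add compound in DMSO; incubate 24 h; add luciferase reagent, 10 min ambient; read luminescence.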
# ELG1 genotoxic: inducers of genotoxicity in HEK293T ELG1-luciferase cells; HEK293T ELG1-luciferase reporter, luminescence, 16 h; Potency, µM (series often up to 46 µM), for the others: top-dose activity change, positive = activation, most hits filed as activators; hit rate 1.3% among 330,000; also: % of control where 0% means no effect; nearly all actives have a fitted effect of over 60% in size
#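 16 hr compound incubation (37 °C, 5% CO2) of HEK293T cells carrying luciferase-tagged ELG1; luciferase then measured by ONE-Glo luminescence after 30 min at RT.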
# FLuc counter: inhibits or activates purified firefly luciferase, miR-21 counter-screen; purified FLuc, Km substrates, luminescence inhibition; Potency, µM (series often up to 57.5 µM), without a hit: top-dose activity change, negative = inhibition, most hits filed as inhibitors; P08659; hit rate 6.9% among 360,000;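 also: plate controls were vehicle for no effect and reference inhibitor for full effect; nearly all actives have a fitted effect of over 55% in size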
# Target sequence (P08659 whole entry, looked up): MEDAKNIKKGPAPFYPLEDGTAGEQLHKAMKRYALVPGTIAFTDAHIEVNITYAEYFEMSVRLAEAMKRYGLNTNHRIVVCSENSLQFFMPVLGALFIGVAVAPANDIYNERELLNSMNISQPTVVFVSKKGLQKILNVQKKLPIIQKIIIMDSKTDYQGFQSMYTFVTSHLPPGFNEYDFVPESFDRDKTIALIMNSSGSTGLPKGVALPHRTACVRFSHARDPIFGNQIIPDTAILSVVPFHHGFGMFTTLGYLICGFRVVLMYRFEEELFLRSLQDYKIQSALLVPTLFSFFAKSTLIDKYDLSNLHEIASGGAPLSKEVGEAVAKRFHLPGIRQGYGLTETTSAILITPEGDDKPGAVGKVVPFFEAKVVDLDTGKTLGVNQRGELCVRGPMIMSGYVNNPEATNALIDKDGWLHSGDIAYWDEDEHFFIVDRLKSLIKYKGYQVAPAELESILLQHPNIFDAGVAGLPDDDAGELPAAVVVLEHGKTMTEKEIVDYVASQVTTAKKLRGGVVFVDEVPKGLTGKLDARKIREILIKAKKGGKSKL
#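 Biochemical qHTS of compounds, final roughly 60 µM downward over six points, against 10 nM purified firefly luciferase using Km concentrations of substrates (10 uM D-luciferin, 10 uM ATP) in Tris acetate pH 7.5 buffer; luminescence output.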
# NPC1 prom act: activates the NPC1 promoter; hit rate 2.4% among 320,000; AID 485313; Huh7 NPC1 promoter luciferase reporter, 24 h; Potency, µM (top dose mostly 9.22 µM), for the others: at the highest dose activation, hits mostly activators; also: % of control where 0% means no effect; nearly all actives have a fitted effect of over 60% in size
#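 In 1536-well qHTS, Huh7 cells harboring an NPC1 promoter–luciferase construct received compound for 24 h; activation was quantified by luminescence following luciferase reagent addition.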
# SMN2 splice enh: SMN2 splice variant enhancement | HEK293 SMN2-luciferase splicing reporter, luminescence, 30-36 h | Potency, µM (top dose mostly 46.1 µM), without a hit: at the highest dose activity change, positive = activation, hits mostly activators | hit rate 2.8% among 210,000 | AID 1458; also: % of control where 0% means no effect; nearly all actives have a fitted effect of over 55% in size
#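 qHTS luciferase splicing reporter: luminescence rises when SMN2 exon 7 is included in transfected HEK293 cells. Compound exposure lasted 30-36 h at 37C, with 4.5 mM final sodium butyrate as control, followed by a ONE-Glo read.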
# Numbers without * were called inactive; ? = inconclusive; . = no result shown; [ ] = dose if it differs, or a comment. In the library only some 7.4% were active in any assay of this set; here they are far more common. Calls follow the shape of the dose curve; as a rule, active = well fitted curve in the direction sought with a large enough effect; inconclusive = small, poorly fitted or top-dose-only effect, or another doubt; inactive = no such curve, though single readings can be large; an effect the other way counts as inactive or inconclusive. Potency is read from the fitted curve at half-maximal effect.
SMILES,Rab9 prom act,ELG1 genotoxic,FLuc counter,NPC1 prom act,SMN2 splice enh
Cc1ccc2c(CNCCc3ccccc3)c(C(=O)O)n(Cc3ccccc3C)c2c1,.,.,-4%,.,.
CCOC(=O)/C=C/CCCC=O,.,.,.,.,10%
COc1ccc(/C=C/C(=O)c2ccc(O)cc2)cc1COc1ccc(F)cc1,2%,-1%,15µM*,-2%,.
O=c1c(-c2cc(F)cc(F)c2)nc2cncnc2n1Cc1ccc(F)cc1,.,.,.,.,-19%
CC(C)CCNc1ncnc2c1cnn2-c1cccc(Cl)c1,.,.,17µM*,.,.
Cc1ccc(Nc2nc3ccccc3c3nnc(C)n23)cc1Cl,.,.,-11%,.,.
Cc1cccc(NC(=O)CN2C(=O)CCn3nc(-c4cccn4C)cc32)c1C,.,.,3%,.,.
CC(C)Cc1csc(NC(=O)c2ccccc2Cl)c1C(=O)O,-2%,-7%,?,-1%,-3%
CC(C)C(=O)Nc1ccc(-c2nnc(-c3ccccc3)o2)cc1,0.32µM*,?,2.4µM*,0.32µM*,.
O=C(Nc1nccs1)c1cc2c(s1)-c1ccccc1OC2,3.2µM*,8.2µM*,1.7µM*,2µM*,10µM*
Cc1cccc(-c2noc(-c3ccoc3C)n2)c1,0.71µM*,?,4.8µM*,0.35µM*,?
Cc1cc(C)cc(C(=O)Nc2nnc(SCC(=O)NCC3CCCO3)s2)c1 (stereo not given),4%,4%,?,1%,.
Cc1ccc(N=CC2=C(O)CC(c3ccco3)CC2=O)cc1 (stereo not given),11%,8%,11µM*,1%,-14%
Cc1ccc(C(=O)N/N=C\c2c(C)nn(-c3ccccc3)c2Cl)cn1,-4%,6%,11µM*,3%,?
Cc1oncc1C(=O)Nc1ccc2ccccc2c1,?,?,19µM*,?,.
c1ccc2nc3c(nc2c1)[nH]c1ccccc13,0.89µM*,9.2µM*,3.8µM*,3.2µM*,11µM*
S=C(Nc1ccc2c(c1)OCCO2)Nc1ccc2c(c1)OCO2,4µM*,?,17µM*,?,?
COc1ccc2nc(NCCO)[nH]c2c1,-1%,0%,5%,0%,7%
COc1ccc2c(c1OC)C(=O)N(c1ccccn1)C2,2.2µM*,9.2µM*,11µM*,3.2µM*,11µM*
Cc1cc(C(=O)O/N=C(\N)c2ccc(C(C)(C)C)cc2)no1,1.8µM*,10%,6µM*,3.5µM*,.
COc1cc(OC)c(NC(=O)c2cccc(F)c2)cc1Cl,2%,-4%,-15%,1%,9%
Cc1cc(C)c(S(=O)(=O)Nc2ccc(-c3ccc(N4CCCCC4)nn3)cc2)c(C)c1,.,.,13µM*,.,.
CCOc1ccc(-c2cc3c(=O)n(Cc4nc(-c5ccc(OC(C)C)cc5)oc4C)ccn3n2)cc1Cl,.,.,-6%,.,10%
Ic1ccc2c(c1)N(c1ccccc1)c1cc(Nc3ccc4nc5ccc(I)cc5[n+](-c5ccccc5)c4c3)ccc1N2,.,.,.,.,-11%[9.22 µM]
COc1ccc2nc(NC(=S)NC(=O)c3ccco3)sc2c1,1µM*,?,0.67µM*,3.2µM*,7.9µM*
SMILES,Rab9 prom act,ELG1 genotoxic,FLuc counter,NPC1 prom act,SMN2 splice enh
Cn1c(=O)n(C)c2cc(N3CCOCC3)c(NC(=O)c3ccc(C(C)(C)C)cc3)cc21,.,.,3%,.,?
O=C(NC1CC1)c1ccc(F)cc1Cl,0%,1%,3%,9%,0%
O=[N+]([O-])c1cccc(-c2noc(COc3ccccc3)n2)c1,-8%,11%,?,-1%,-12%
COc1ccc(OC)c(CNc2ncnc3c2nc2n3CCCC2)c1,.,.,-3%,.,.
NC(=O)c1ccsc1NC(=O)COC(=O)c1ccccc1F,0%,5%,11µM*,1%,.
O=C(NCCc1ccccn1)c1cc2ccccc2o1,?,?,?,3.5µM*,.
O=C(Nc1c(C(=O)N2CCN(c3ccccc3F)CC2)oc2ccccc12)c1ccc(Br)o1,.,.,-12%,.,.
COc1ccc(CCNc2nc3cc(OC)c(OC)cc3c3nc(-c4ccccc4)nn23)cc1OC,.,.,-10%,.,-4%
O=C(COc1ccccc1)Nc1nnc(S(=O)(=O)N2CCCC2)s1,-12%,-1%,2%,-5%,.
Cc1csc(SCC(=O)c2cc(C)n(Cc3cccs3)c2C)n1,0.32µM*,?,0.17µM*,?,-62%
CN(C)S(=O)(=O)c1ccc(NC(=O)c2ccc3ncsc3c2)cc1,15%,?,?,24%,.
CCC(=O)Nc1c(C(=O)Nc2ccc3c(c2)OCCO3)oc2ccccc12,2.8µM*,10%,?,?,16µM*
N#C/C(=C/c1ccco1)c1nc2ccccc2s1,3.5µM*,16µM*,1.9µM*,18%,?
Cc1cccc(NC(=O)COc2ccc(Br)cc2)n1,11%,14%,24µM*,14%,-10%
COc1cccc(CNC(=O)c2[nH]c3cc(C)ccc3c2Sc2ccccc2)c1,.,.,-2%,.,.
CCC1=C(OC(=O)N(CC)CC)N2C(=O)OC(=NCCOC)[C@]2(C)[C@H]2C1=CC[C@H]1C(=O)N(CC)C(=O)[C@H]12,.,.,.,.,-2%
O=C(CNc1ccccc1)c1ccc([N+](=O)[O-])cc1,-3%,1%,0%,7%,13%
Cc1ccc(OCc2cn3cccnc3n2)cc1,2.8µM*,18µM*,21µM*,3.5µM*,8.9µM*
COc1ccc(C2C=C(c3ccccc3)Nc3nc(NC(=O)/C=C/c4ccc(Cl)cc4)nn32)cc1 (stereo not given),.,.,-2%,.,.
COc1ccc(-c2nc3sc(CCNC(=O)C(=O)Nc4cccc(NC(C)=O)c4)c(C)n3n2)cc1,.,.,5%,.,.
O=C(Nc1ccc(N2CCOCC2)cc1)c1cc2c(s1)CCCCC2,-9%,2%,19µM*,-1%,-16%
O=C(NCC1CCCO1)c1cn(-c2ccccc2)nc1-c1ccc(F)cc1 (stereo not given),7%,-2%,11µM*,3%,.
CC(=O)Nc1ccc(NCC(=O)c2ccccc2)cc1,0%,9%,15µM*,-2%,.
CC(C)c1ccc(NC(=O)COC(=O)CSc2nnc(N)s2)cc1,3%,0%,15µM*,0%,2%
Cc1c(CNC(C)CCc2ccccc2)c(C(=O)O)c(C)n1Cc1ccc(F)cc1Cl (stereo not given),.,.,6%,.,?
O=C(c1cc2ccc3cccnc3c2[nH]1)N1CCCCC1,.,.,1.2µM*,.,.
Cc1ccc(S(=O)(=O)Cc2ccc(C(=O)NCCc3ccc(Cl)cc3)o2)cc1,.,.,-18%,.,-40%
O=C(CSc1nnc(-c2ccc(O)cc2)o1)Nc1ccccc1,2.8µM*,8.2µM*,?,2.5µM*,.

# From PubChem BioAssay
